Laboratory results reported in PubChem BioAssay (Tox21).
Values without a mark were called inactive. Where a call stands in place of a potency, no number is given. Active and inactive are the calls of the source. Calls come from the whole dose curve.

Each compound was assayed against Muscarinic acetylcholine receptor M1 (Homo sapiens) (UniProt P11229) (assay: Cholinergic receptor muscarinic 1 (CHRM1) small molecule agonists, cell-based qHTS assay (AID 1963589; note: nearly all actives have a fitted effect of over 35% in size)). Conditions: CHRM1-CHO cells, agonist mode, calcium flux fluorescence; series mostly up to 76.8 µM.
From the text: National Center for Advancing Translational Sciences [NCATS]
Division of Preclinical Innovation [DPI]
U.S. Environmental Protection Agency [EPA]
National Institutes of Environmental Health Sciences [NIEHS]
National Toxicology Program [NTP]
U.S. Food and Drug Administration [FDA]
The CHRM1 is a muscarinic receptor. This receptor plays a crucial role in learning and memory processes and has long been identified as a promising therapeutic target for the improvement of cognitive decline in Alzheimer's disease (AD). The CHRM1-CHO cell line stably expressing human muscarinic acetylcholine receptor M1 (CHRM1) can be used for screening agonists and antagonists of interactions between CHRM1 and its ligands. The CHRM1-CHO Calcium Flux Assay is a homogeneous fluorescence-based assay for detecting the intracellular calcium level using FDSS kinetic plate reader system.
CHRM1-CHO cells were dispensed at 1000 cells/3uL/well in 1536-well black-clear bottom plates using a Multidrop Dispenser. After the assay plates were incubated at a 37 C/5% CO2 incubator for 18 h, 3 uL of Dye Loading Buffer was transferred to the assay plate by a Flying Reagent Dispenser. The assay plates were incubated at 37 C for 1h. For agonist mode, 23 nL of compounds dissolved in DMSO, positive controls or DMSO only was transferred to the assay plate by a pin tool. […] Each test compound was measured at 15 concentrations in three independent runs.

Muscarinic acetylcholine receptor M1 (Homo sapiens), sequence (P11229 whole entry, looked up): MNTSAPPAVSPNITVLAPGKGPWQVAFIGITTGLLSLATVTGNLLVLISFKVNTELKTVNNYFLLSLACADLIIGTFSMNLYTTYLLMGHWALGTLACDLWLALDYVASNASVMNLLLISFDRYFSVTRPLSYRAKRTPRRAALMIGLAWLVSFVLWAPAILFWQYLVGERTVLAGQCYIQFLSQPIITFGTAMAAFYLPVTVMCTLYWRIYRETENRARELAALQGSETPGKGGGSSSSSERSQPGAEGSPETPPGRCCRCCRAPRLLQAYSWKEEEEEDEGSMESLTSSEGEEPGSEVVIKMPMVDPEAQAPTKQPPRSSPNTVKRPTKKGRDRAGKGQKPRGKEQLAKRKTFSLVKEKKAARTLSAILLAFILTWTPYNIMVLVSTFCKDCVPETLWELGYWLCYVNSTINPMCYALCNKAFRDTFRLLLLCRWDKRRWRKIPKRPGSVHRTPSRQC

| SMILES | Potency | activation |
| --- | --- | --- |
| [Cl-].[Cl-].[Cl-].[Fe+3] | inactive | – |
| Cc1ccc(N=C=O)cc1N=C=O | inactive | – |
| CCOP(=O)(OCC)Oc1ccc([N+](=O)[O-])cc1 | inactive | – |
| C[C@]1(O)CC[C@H]2[C@@H]3CCC4=CC(=O)CC[C@]4(C)[C@@]3(F)[C@@H](O)C[C@@]21C | inactive | – |
| CC(C)COC(=O)c1ccccc1C(=O)OCC(C)C | inactive | – |
| COC(=O)c1ccccc1C(=O)OC | inactive | – |
| CCCCOCCOP(=O)(OCCOCCCC)OCCOCCCC | inactive | – |
| FC(Cl)(Cl)Cl | inactive | – |
| C/C=C/CC#N | inactive | – |
| [O-][Cl+]O | inactive | – |
| S=c1[nH]c2ccccc2[nH]1 | inactive | – |
| C1CC2OC2CC1C1CO1 (stereo not given) | inactive | – |
| CON(C)C(=O)Nc1ccc(Cl)cc1 | inactive | – |
| O=C(Cc1ccccc1)c1ccccc1 | inactive | – |
| CCCCCCCCCCCCn1cc[n+](C)c1 | inactive | – |
| CCC(=O)C(CC(C)N(C)C)(c1ccccc1)c1ccccc1 (stereo not given) | inactive | – |
| CN(C)P(=O)(N(C)C)N(C)C | inactive | – |
| Oc1cc(Cl)ccc1Cl | inactive | – |
| c1ccc(N=NNc2ccccc2)cc1 | inactive | – |
| CNC(=O)CSP(=S)(OC)OC | inactive | – |

| SMILES | Potency | activation |
| --- | --- | --- |
| CCC(=O)OC1(c2ccccc2)CCN(C)CC1 | inactive | – |
| CCOP(=S)(OCC)Oc1ccc2c(C)c(Cl)c(=O)oc2c1 | inactive | – |
| O=S(=O)(Cl)Cl | inactive | – |
| COP(=S)(OC)Oc1ccc([N+](=O)[O-])cc1 | inactive | – |
| c1cc2c3c(cccc3c1)CC2 | inactive | – |
| CCN(CC)C(=O)C(C)Oc1cccc2ccccc12 (stereo not given) | inactive | – |
| Cc1ccccc1O | inactive | – |
| C/C(=N\NC(=O)Nc1cc(F)cc(F)c1)c1ncccc1C(=O)O | inactive | – |
| CCC(CC)Nc1c([N+](=O)[O-])cc(C)c(C)c1[N+](=O)[O-] | inactive | – |
| [N-]=[N+]=[N-] | inactive | – |
| CC1C=[C-]C=C1.[C-]#[O+].[C-]#[O+].[C-]#[O+].[Mn] | inactive | – |
| Nc1ccc(-c2ccc(N)c(Cl)c2)cc1Cl | inactive | – |
| Cc1ccc(Cl)c(O)c1 | inactive | – |
| Brc1c(Br)c(Br)c(Oc2c(Br)c(Br)c(Br)c(Br)c2Br)c(Br)c1Br | – | -0.663% [at 15.8 µM] |
| NCCc1ccc(O)cc1 | inactive | – |
| C=CCc1ccccc1O | inactive | – |
| CCNc1nc(NC(C)(C)C)nc(SC)n1 | inactive | – |
| C[N+]1(C)CCCCC1 | inactive | – |
| O=NN1CCCCCCC1 | inactive | – |
| CC(=[OH+])/C=C(/C)[O-].CC(=[OH+])/C=C(\C)[O-].CC(=[OH+])/C=C(\C)[O-].[Al] | inactive | – |
